Results: PubChem BioAssay (EPA / NIEHS)
Results filed as inconclusive are left out. Where a structure was tested more than once in an assay, its records may differ in their call. The source made the active and inactive calls. How the source made its calls: active means hit-call score of the fitted dose curve at least 0.9, where 1 is the maximum; inconclusive means response in the unintended direction; inactive means score below 0.9.

Columns and labels:
[1] = ArunA_CellTiter_hNP: Viability Assessment in the ArunA Biomedical's Oris Neural Crest (hNC) Cell Migration Assay (AID 2283753)
Method in brief: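 Viability read with CellTiter 96 Aqueous One after 72 h chemical exposure of human hNP1 neuroprogenitors, which were plated on Matrigel in LIF/bFGF medium 16 h beforehand. Endpoint fitted in positive direction relative to DMSO.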

[2] = ArunA_Migration_hNP: ArunA Biomedical's Oris Neuroprogenitor (hNP) Cell Migration Assay (AID 2283754)
Method: ArunA_Migration_hNP is a cell-based, single-readout assay that uses human H9-derived neuroprogenitor stem cells (hNP1). Measurements were taken 72 hours after chemical dosing in a 96-well plate.ArunA_Migration_hNP is an assay component measured from the ArunA_Migration_hNP assay. It is designed to make measurements of cell migration, a form of distribution reporter, as detected with fluorescence intensity signals by HCS Fluorescent Imaging technology. Data from the assay component ArunA_Migration_hNP was analyzed at the endpoint, ArunA_Migration_hNP, in the positive analysis fitting direction relative to DMSO as the negative control and baseline of activity. […]
To assess the hNP and hNC migration and cell titer endpoints, 60,000 cells per well were plated onto Matrigel in basal growth medium with LIF and bFGF in a 96-well plate format. […] Cell viability in the detection zone was quantitated using a Flexstation3 microplate reader (ex494 nm/em 517 nm). Corresponding cell titer endpoints were assessed for the hNP and hNC cells using the Promega CellTiter Aqueous One Solution Cell Proliferation Assay (Cat no. G3581; CellTiter 96). Finally, to gain insight into the mechanisms by which cells migrate into the detection zone, Ki-67 expression was quantified for 10 additional chemicals in the hNP and hNC systems. […]

[3] = ArunA_NOG_NeuritesPerNeuron: ArunA Biomedical's Neurite Outgrowth (NOG) Assay for Neurites Per Neuron (AID 2283758)
Method in brief: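 Differentiated human H9-derived neurons exposed to chemicals for 48 h from seeding, then stained with Hoechst and βIII-tubulin/DyLight 488. Automated imaging counted neurites (processes >10 um) per valid neuron; loss of signal versus DMSO scored.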

[4] = ACEA_AR_agonist_AUC_viability: ACEA Biosciences xCELLigence Real-Time Cell Analysis on Androgen Receptor Agonism for Viability (AID 2283775);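 on AC50: viability read 80 hours after compound addition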
Method in brief: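 Viability endpoint from xCELLigence impedance in 22Rv1 prostate cells at 80 h. Eight-point series, 100 uM maximum final.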

[5] = ACEA_AR_antagonist_AUC_viability: ACEA Biosciences xCELLigence Real-Time Cell Analysis on Androgen Receptor Antagonism for Viability (AID 2283776);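 further: 22Rv1 human prostate cancer cells growing on impedance electrode plates; area under impedance growth curve at 80 h after dosing as viability; hits lower the growth signal relative to DMSO meaning cytotoxicity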
Method in brief: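 22Rv1 prostate cells, continuous dosing up to 100 uM final (0.5% DMSO max), duplicate plates. Growth measured by impedance; AUC at 80 h, loss of signal vs DMSO.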

[6] = ACEA_ER_AUC_viability: ACEA Biosciences xCELLigence Real-Time Cell Analysis on Estrogen Receptor Agonism for Viability (AID 2283782);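 further: hit means loss of impedance signal meaning reduced cell growth or viability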
Method in brief: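 Read-out: real-time electrical impedance (RT-CES) area under curve, loss of signal taken as reduced viability, normalized to DMSO baseline. T-47D cells, charcoal-stripped serum medium, compounds up to 100 uM final, continuous exposure, 80 h.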

## CCC(C)Nc1c([N+](=O)[O-])cc(C(C)(C)C)cc1[N+](=O)[O-] (stereo not drawn)
[1]
  outcome: inactive

## Oc1cc(Cl)ccc1Oc1ccc(Cl)cc1Cl
[1]
  outcome: inactive
[2]
  outcome: inactive
[3]
  outcome: inactive

## O=S(=O)(O)C(F)(F)C(F)(F)C(F)(F)C(F)(F)C(F)(F)C(F)(F)C(F)(F)C(F)(F)F
[2]
  outcome: inactive
[3]
  AC50: 1.02 µM (active)

## ClC1C(Cl)C(Cl)C(Cl)C(Cl)C1Cl (stereo not drawn)
[4]
  outcome: inactive
[5]
  AC50: 37.8 µM (active)
  outcome: inactive
[6]
  AC50: 60.1 µM (active)
  outcome: inactive

## OCCOc1ccccc1
[5]
  outcome: inactive
[6]
  outcome: inactive

## O=C(O)CCCOc1ccc(Cl)cc1Cl
[4]
  outcome: inactive
[5]
  outcome: inactive
[6]
  outcome: inactive

## Clc1ccccc1-c1nnc(-c2ccccc2Cl)nn1
[6]
  outcome: inactive

## CCC(C)(NC(=O)c1cc(Cl)c(C)c(Cl)c1)C(=O)CCl (stereo not drawn)
[4]
  AC50: 26.5 µM (active)
[5]
  AC50: 22 µM (active)
[6]
  AC50: 9.16 µM (active)

## O=[N+]([O-])c1c(Cl)c(Cl)c(Cl)c(Cl)c1Cl
[4]
  AC50: 58.6 µM (active)
[5]
  AC50: 50 µM (active)
[6]
  AC50: 72.3 µM (active)

## CCC(C)(C)C(=O)OC1=C(c2ccc(Cl)cc2Cl)C(=O)OC12CCCCC2
[4]
  AC50: 81.9 µM (active)
[5]
  outcome: inactive
[6]
  AC50: 12.3 µM (active)

## O=C(NC(=O)c1c(F)cccc1F)Nc1ccc(OC(F)(F)C(F)OC(F)(F)F)c(Cl)c1 (stereo not drawn)
[4]
  outcome: inactive
[5]
  outcome: inactive

## CCc1ccc(C(=O)NN(C(=O)c2cc(C)cc(C)c2)C(C)(C)C)cc1
[4]
  AC50: 50 µM (active)
[5]
  AC50: 50 µM (active)
[6]
  outcome: inactive

## CNC(=O)Oc1ccccc1OC(C)C
[5]
  outcome: inactive
[6]
  outcome: inactive

## CC(C)OC(=O)Nc1cccc(Cl)c1
[4]
  AC50: 86.1 µM (active)
[5]
  AC50: 50 µM (active)
[6]
  AC50: 79.6 µM (active)

## O=C(O)C(F)(F)C(F)(F)C(F)(F)C(F)(F)C(F)(F)C(F)(F)C(F)(F)F
[4]
  outcome: inactive
[5]
  AC50: 37.7 µM (active)
  outcome: inactive
[6]
  outcome: inactive

## C#CCN1C(=O)COc2cc(F)c(N3C(=O)C4=C(CCCC4)C3=O)cc21
[4]
  AC50: 50 µM (active)
[5]
  AC50: 50 µM (active)

## CCOC1Oc2ccc(OS(C)(=O)=O)cc2C1(C)C (stereo not drawn)
[4]
  AC50: 25.7 µM (active)
[5]
  AC50: 25.6 µM (active)

## Cc1[nH]c(=O)n(C(C)(C)C)c(=O)c1Cl
[4]
  outcome: inactive
[5]
  outcome: inactive
[6]
  outcome: inactive

## CC(C)(C)C(O)/C(=C\c1ccc(Cl)cc1Cl)n1cncn1 (stereo not drawn)
[5]
  AC50: 20.3 µM (active)
[6]
  AC50: 81.1 µM (active)

## CC[C@H](C)[C@H]1O[C@]2(C=C[C@@H]1C)C[C@@H]1C[C@@H](C/C=C(\C)[C@@H](O[C@H]3C[C@H](OC)[C@@H](O[C@H]4C[C@H](OC)[C@@H](O)[C@H](C)O4)[C@H](C)O3)[C@@H](C)/C=C/C=C3\CO[C@@H]4[C@H](O)C(C)=C[C@@H](C(=O)O1)[C@]34O)O2 (tested in a mixture with another compound)
[4]
  AC50: 4.08 µM (active)
[5]
  AC50: 4.93 µM (active)
[6]
  AC50: 6.89 µM (active)

## O=C(O)COc1ccc(Cl)cc1Cl
[4]
  outcome: inactive
[5]
  outcome: inactive
[6]
  outcome: inactive

## CC(C)(C)C(O)C(Oc1ccc(Cl)cc1)n1cncn1 (stereo not drawn)
[4]
  outcome: inactive
[5]
  AC50: 39.9 µM (active)
[6]
  outcome: inactive

## CC(C)N(C(=O)COc1nnc(C(F)(F)F)s1)c1ccc(F)cc1
[4]
  AC50: 21.4 µM (active)
[5]
  AC50: 50 µM (active)

## C[C@H]1[C@H](c2ccc(Cl)cc2)SC(=O)N1C(=O)NC1CCCCC1
[4]
  AC50: 73 µM (active)
[5]
  AC50: 12.4 µM (active)
[6]
  AC50: 79.9 µM (active)

## CCN(CC)C(=O)SCc1ccc(Cl)cc1
[4]
  AC50: 62.2 µM (active)
[5]
  AC50: 65.8 µM (active)
[6]
  AC50: 75.9 µM (active)

## N#Cc1c(Cl)c(Cl)c(Cl)c(C#N)c1Cl
[5]
  AC50: 3.7 µM (active)
[6]
  AC50: 1.54 µM (active)
